# PostGolgi ctrl: growth inhibition of yeast control strain, primary screen, counter-screen for post-Golgi transport modulator project | 5% of 98,000 active | inhibition, % at 10 µM | AID 738, 2007 | efflux-deficient yeast background strain, growth absorbance A615, 16 h
# CYP2C9 inh: blockers of cytochrome P450 2C9 activity – biochemical, luminescence, ADME assay, primary screen. CYP2C9 Supersomes, luciferin-H conversion. 20% of 96,000 active. P11712. inhibition, % at 5 µM;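 active = blocking of liver enzyme CYP2C9 beyond about 50% at 5 µM, limit read from the data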
# Target sequence (P11712 whole entry, looked up): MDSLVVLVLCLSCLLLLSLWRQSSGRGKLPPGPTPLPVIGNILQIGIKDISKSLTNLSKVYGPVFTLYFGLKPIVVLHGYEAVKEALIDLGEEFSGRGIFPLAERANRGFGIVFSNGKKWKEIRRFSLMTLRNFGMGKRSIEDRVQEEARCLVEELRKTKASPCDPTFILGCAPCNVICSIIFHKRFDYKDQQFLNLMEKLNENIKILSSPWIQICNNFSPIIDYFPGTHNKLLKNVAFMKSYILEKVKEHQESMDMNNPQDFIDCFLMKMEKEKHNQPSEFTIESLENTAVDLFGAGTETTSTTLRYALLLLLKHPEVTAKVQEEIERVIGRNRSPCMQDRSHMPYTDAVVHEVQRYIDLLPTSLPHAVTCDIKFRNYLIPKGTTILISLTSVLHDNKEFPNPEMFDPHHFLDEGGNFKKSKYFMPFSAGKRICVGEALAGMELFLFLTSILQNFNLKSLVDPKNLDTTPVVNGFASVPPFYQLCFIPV
# CYP2C19 act: human CYP2C19 activators, primary screen, biochemical, luminescence; Cytochrome P450 2C19 (Homo sapiens), P33261; 96,000 tested, under 10 active; activation factor at 5 µM; recombinant CYP2C19, luciferin-H EGE luminescence; active compounds read high; 0 = fully inhibited enzyme, 1 = untreated enzyme; AID 1025, 2008;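 active = activation factor of at least 2 at 5 µM in the primary screen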;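 note: 0 = wells with 2.5 mM tranylcypromine and 1 = vehicle-only wells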
# CYP2C9 act: human CYP2C9 activators, primary screen, biochemical, luminescence; recombinant CYP2C9, luciferin-H conversion; active compounds read high; factor 1 = untreated enzyme, 0 = blocked; 1.4% of 96,000 active; AID 1024, 2008; activation factor at 5 µM;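 active = activation factor of 2 or more for CYP2C9 at a 5 µM dose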;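 note: 0 = sulfaphenazole-blocked wells and 1 = vehicle-only wells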
# CYP2C19 inh: blockers of cytochrome P450 2C19 activity – biochemical, luminescence, ADME assay, primary screen. P33261. 21% of 96,000 active. CYP2C19 Supersomes, luciferin-H EGE luminescence, 30 min. AID 778, 2007. inhibition, % at 5 µM;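 active = CYP2C19 inhibition above a set limit at 5 µM in the primary screen, cut at about 50% in these data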;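 note: plate controls were negative control wells for no effect and 2.5 mM tranylcypromine positive control for full effect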
# PostGolgi yeast: phenotypic screen on post-Golgi transport, primary screen; post-Golgi transport phenotypic cell assay; inhibition, % at 10 µM; 0.9% of 98,000 active; AID 739, 2007;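 note: yeast cells grown in 1536-well plates; yeast grown about 18 h at 30C before absorbance read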
# * = called active by the depositor; . = no result given. This is a sample that favours compounds with a hit; in the whole collection about 32% have one here. Cut-off read from the data, not from the text of the source, unless noted: active = inhibition above about 30%; inactive = the rest.
SMILES,PostGolgi ctrl,CYP2C9 inh,CYP2C19 act,CYP2C9 act,CYP2C19 inh,PostGolgi yeast
CNC(=O)c1ccccc1-c1ccccc1,16.7,-14.4,1.1,1.1,-8.6,21.2
COc1ccccc1C1(CC(=O)N2CCCCC2)CCOC(C(C)C)C1 (stereo not given),3.8,33.9,0.5,0.7,50.2*,-1.7
CCOc1ccc(-c2nc(C#N)c(N3CCN(Cc4ccccc4)CC3)o2)cc1,23.6,66.7*,0.6,0.3,36.2,-5.4
COc1ccc(-c2csc(N(CCCN3CCOCC3)C(=O)c3ccco3)n2)cc1,9.8,41.3,0.8,0.6,20.5,1.8
O=S(=O)(Nc1nccs1)c1cc(Cl)ccc1Cl,-5.0,-52.7,0.8,1.5,18.5,12.7
CC(C)C(=O)Nc1cccc(C(=O)NCCc2ccc(S(N)(=O)=O)cc2)c1,5.9,75.0*,0.9,0.3,5.8,-1.5
COc1ccc(NC(=O)CC2Oc3ccc(C)cc3NC2=O)cc1 (stereo not given),4.0,5.1,1,0.9,-2.0,-2.7
COCCCN1C(=O)C(O)=C(C(=O)c2ccco2)C1c1ccccc1 (stereo not given),1.3,-5.2,1.2,1.1,-16.8,-3.7
Cc1cc(Cl)c(S(=O)(=O)N2CCSCC2)cc1OCC(=O)NC1CCCCC1,14.2,56.7*,0.3,0.4,66.4*,2.2
CCCCNC(=O)c1onc(CSc2ccc(F)cc2)c1C(=O)O,4.0,58.0*,0.9,0.4,6.3,-2.2
COc1ccc(N2CCN(/C(=N\S(=O)(=O)c3ccccc3)Nc3nc(C)cc(C)n3)CC2)cc1,1.6,66.7*,0.9,0.3,10.8,5.9
CCC1C(=O)n2nc(-c3ccccc3)cc2N=C1C (stereo not given),4.5,.,.,.,.,-0.3
CCSc1nc2sc3c(c2c(=O)n1C1CCCCC1)CCN(C)C3,.,42.8,0.3,0.6,71.4*,.
COc1ccccc1C1C(C(N)=O)=C(C)Nc2nc(-c3ccccc3Cl)nn21 (stereo not given),9.1,-7.8,0.7,1.1,26.5,17.7
CCOC(=O)c1[nH]c2ccc(OC)cc2c1NC(=O)CN1CCc2ccccc2C1,26.6,81.1*,0.2,0.2,76.7*,2.7
CC(=O)NC1=NC(=O)C(C)S1 (stereo not given),-0.3,0.3,1.1,1,-7.3,-13.0
Cc1ccc(-c2nnc(-c3ccncc3)n2-c2ccc(C)cc2)cc1,22.0,20.0,0.6,0.8,38.5,-1.7
O=C(CC1(O)C(=O)N(CCc2ccccc2)c2ccccc21)c1ccco1 (stereo not given),1.4,74.0*,0.3,0.3,70.8*,16.6
CCC(CC)c1nc(NCCC(=O)O)c2ccccc2n1,0.9,4.5,1,1,-3.0,1.3
Cc1cc2n(c1)CCn1c(C)ccc1-2,-1.3,69.6*,1.1,0.3,-5.1,-1.6
CCOC(=O)c1c(CN2CCC(C)CC2)oc2ccc(OC)cc12,-5.3,23.3,0.5,0.8,52.5*,0.7
COC(=O)c1cc(-c2ccccc2)sc1NC(=O)CN1C(=O)c2ccccc2C1=O,10.2,49.1,0.9,0.5,11.6,0.8
OCCNCC(O)Cn1ccc2ccccc21 (stereo not given),10.8,5.1,1,0.9,3.1,3.4
Cc1cc(N2CCOCC2)nc2ccc(NC(=O)CCC(=O)N3CCCC(C)C3)cc12 (stereo not given),0.6,-8.4,1,1.1,1.6,9.1
CCOC(=O)N1CCN(C(=O)CN(c2ccc(C)cc2)S(=O)(=O)c2c(C)noc2C)CC1,7.3,28.6,0.9,0.7,10.5,6.5
SMILES,PostGolgi ctrl,CYP2C9 inh,CYP2C19 act,CYP2C9 act,CYP2C19 inh,PostGolgi yeast
O=S(=O)(c1ccc(Oc2ccc(Cl)cc2)c(S(=O)(=O)N2CCCCC2)c1)N1CCCCC1,6.8,38.9,0.9,0.6,8.2,-6.2
O=C(CCCOc1ccccc1)N1CCCc2ccccc21,5.3,31.8,0.5,0.7,48.6,-7.0
CCOC(=O)c1snc(-c2ccc(F)cc2)c1N,5.5,9.4,0.7,0.9,32.9,11.1
CC1(C(=O)NCc2ccccc2)Oc2ccccc2NC1=O (stereo not given),2.1,76.5*,0.2,0.2,77.3*,8.2
CN1CCc2nc(SCC(=O)Nc3ccc(Cl)cc3)c(C#N)cc2C1,0.5,.,.,.,.,3.3
O=S(=O)(CCc1nc2ccccc2o1)c1ccc2ccccc2c1,22.5,-169.4,0.8,2.7*,17.2,-0.3
COc1ccccc1C(=O)N1CCN(CCc2ccccc2)CC1,22.8,48.8,0.4,0.5,61.1*,-1.8
NC(=O)c1ccccc1NS(=O)(=O)Cc1ccc(Cl)cc1,9.3,-57.0,0.3,1.6,66.0*,-1.4
Cc1ccc2c(c1)-c1cc(C)nn1C(c1ccc3c(c1)OCO3)N2 (stereo not given),14.3,88.6*,0,0.1,96.1*,-3.2
COCCNC(=O)c1onc(CSc2ccccc2)c1C(=O)O,-0.9,34.5,0.8,0.7,24.9,-4.3
COCCNC(=O)C1CC(c2cccc([N+](=O)[O-])c2)=NO1 (stereo not given),18.2,-19.9,1.1,1.2,-5.5,-2.8
CCc1ccc(CCC(=O)Nc2ccc(C)cc2C)o1,10.6,-30.3,0.2,1.3,78.8*,-1.6
COc1ccc(CCNC(=O)C2CCN(S(=O)(=O)c3cccc4nsnc34)CC2)cc1OC,-1.9,11.4,1,0.9,2.4,-11.8
O=c1cc(C(F)F)oc2c1ccc1ccccc12,4.0,-24.1,0.7,1.2,33.5,6.7
O/N=C1/CCc2nonc2/C1=N/O,2.4,-5.1,1.1,1.1,-11.3,-8.5
CCCc1cc(C(=O)Nc2ccccc2SC)no1,2.1,-303.7,0.8,4*,20.0,-3.0
CC1CCc2nc(N)c(C#N)c(-c3cccn3C)c2C1 (stereo not given),16.6,7.1,1,0.9,0.0,0.5
CCOC(=O)C1CC=C(Cl)CC1C(=O)Nc1nccs1 (stereo not given),7.4,40.7,0.6,0.6,36.5,8.1
O=C(CSc1nnc(SCC(=O)NCc2ccc3c(c2)OCO3)s1)NCc1ccc2c(c1)OCO2,-0.6,3.0,1,1,-1.4,21.2
COc1ccc(C)cc1S(=O)(=O)Nc1ccc(F)cc1,10.3,72.3*,0.1,0.3,87.9*,-6.2
Cc1cc(C(=O)OCC(=O)N2CCCC2)c2ccccc2n1,5.2,22.6,0.7,0.8,28.4,-0.2
COc1cccc2cc(C(=O)N3CCc4ccccc43)c(=O)oc12,15.1,13.6,0.3,0.9,68.1*,7.2
O=S(=O)(NC1CCCCCC1)c1cccc2cccnc12,10.7,31.5,0.5,0.7,46.6,18.1
CC(NC(=O)C1CCC1)c1ccc2c(c1)OCO2 (stereo not given),3.3,30.4,0.5,0.7,51.0*,3.3
CNc1ccc(OC(F)F)cc1C(=O)c1ccccc1,5.1,13.6,0.6,0.9,43.2,10.7
C/C(N)=C(/C#N)C(=O)CSc1nc(C2CCCCC2)n(-c2ccccc2)n1,2.9,77.2*,0.8,0.2,22.7,-6.5

# Source: PubChem (several laboratories)
